Measured values: PubChem BioAssay
Active and inactive are the calls of the source.

Tests used:
[1] = system: PRMT1 (protein arginine N-methyltransferase 1); assay: PRMT1 binders on small-molecule microarrays, primary screen, biochemical, small-molecule microarray, 635 nm fluorescence (AID 1088); conditions: small-molecule microarray binding, higher = more signal;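 further: binding of Prmt1 protein to compounds spotted on small-molecule microarray slides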
[2] = yeast growth modulation, basal conditions, primary screen, YJM789 clinical isolate, OD600, 24 h (AID 1089);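 further: growth of clinical yeast isolate S. cerevisiae YJM 789 seeded 1000 cells per well; test concentration not given here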; conditions: S. cerevisiae YJM789 growth, higher = more signal, called active from +8 up or from −8 down
[3] = fission yeast growth modulation, primary screen, strain 972, OD600, 24 h, no modulator (AID 1090);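 further: basal condition with compound alone and no growth modifier present; test concentration not given here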; conditions: S. pombe 972 growth, higher = more signal, called active from +8 up or from −8 down
[4] = S. cerevisiae growth modulation with rapamycin, primary screen, strain BY4716, OD600, 96 h (AID 1091); conditions: higher = more signal, called active from +8 up or from −8 down; further: test concentration not given here
[5] = molecular target: Torsin-1A-interacting protein 2 (Homo sapiens) (UniProt Q8NFQ8); assay: LULL1 binders on small-molecule microarray, primary screen, cell lysate, human LULL1 lysate, 635/667 nm fluorescence (AID 1092); conditions: hLULL1 lysate binding, 635 nm fluorescence, higher = more signal;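 further: probe is lysate of COS7 cells overexpressing human LULL1; score merges per-feature 667 nm fluorescence with signal-to-noise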
[6] = E. coli growth modulation, two-sided OD650, primary screen, E. coli filamentation project, strain DRC41, 24 h (AID 1093); conditions: OD650, 24 h, higher = more signal, called active from +8 up or from −8 down;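 further: MC1000 strain lacking acrAB efflux and sulA so SOS filamentation is blocked; test concentration not given here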
[7] = small-molecule microarray binders of probe aLefty2, primary screen, biochemical, biotinylated probe, 635/667 nm fluorescence (AID 1094); conditions: higher = more signal;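 further: score merges spot fluorescence near 667 nm with spot signal-to-noise ratio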
[8] = system: Noggin (protein binding on small-molecule microarray); assay: Noggin binders on small-molecule microarray, primary screen, biochemical, 635/667 nm fluorescence (AID 1095); conditions: 635 nm fluorescence, higher = more signal;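 further: score merges 667 nm feature fluorescence with signal to noise over triplicate slides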
[9] = molecular target: Neurogenic locus notch homolog protein 3 (Homo sapiens) (UniProt Q9UM47); assay: NOTCH3 binders on small-molecule microarray, primary screen, biochemical, 635/667 nm fluorescence (AID 1096); conditions: NOTCH3 binding, 635 nm fluorescence, higher = more signal
[10] = small-molecule microarray binders of probe aEGFR, primary screen, biochemical, biotinylated probe, 635/667 nm fluorescence (AID 1097); conditions: higher = more signal;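 further: probe is a biotinylated anti-EGFR antibody binding compounds printed on slides; score combines fluorescence near 667 nm and signal to noise of each spot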
[11] = system: Plasmodium falciparum Sir2 (PF13_0152, Sir2A); assay: pfSir2 binders on small-molecule microarrays, primary screen, biochemical, small-molecule microarray, 635 nm fluorescence (AID 1098); conditions: small-molecule microarray binding, fluorescence 635 nm; higher = more signal;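 further: score merges spot fluorescence intensity with its signal-to-noise ratio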
[12] = small-molecule microarray binders of probe aDKK1, primary screen, biochemical, biotinylated probe, 635/667 nm fluorescence (AID 1099); conditions: higher = more signal;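 further: score merges 667nm spot fluorescence with signal to noise across triplicate slides; reference of the scale not given here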
[13] = small-molecule microarray binders of probe aCHRDL2, primary screen, biochemical, biotinylated probe, 635/667 nm fluorescence (AID 1100); conditions: higher = more signal
[14] = splicing luciferase reporter signal modulators, primary screen, spliceosome inhibition project, cell-based, HEK293, splice +/- reporter (AID 1101); conditions: luminescence, 24 h, higher = more signal, called active from +8 up or from −8 down;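 further: HEK293 cells carrying a splicing-competent luciferase reporter gene; test concentration not given here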
[15] = molecular target: Fibroblast growth factor 10 (Homo sapiens) (UniProt O15520); assay: FGF10 binders on small-molecule microarrays, primary screen, biochemical, small-molecule microarray, 635 nm fluorescence (AID 1102); conditions: FGF10 binding, fluorescence 635 nm, higher = more signal
[16] = system: glycogen synthase kinase-3 (GSK3A per assay name; protocol says GSK3B); assay: GSK3 binders on small-molecule microarrays, primary screen, biochemical, small-molecule microarray, 635 nm fluorescence, GSK3A (AID 1103); conditions: small-molecule microarray binding, fluorescence 635 nm; higher = more signal; further: the record names both GSK3A and GSK3B
[17] = molecular target: Epidermal growth factor receptor (Homo sapiens) (UniProt P00533); assay: EGFR binders on small-molecule microarrays, primary screen, biochemical, small-molecule microarray, 635 nm fluorescence (AID 1104); conditions: EGFR binding, higher = more signal;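 further: score merges 667 nm emission intensity with spot signal to noise over triplicate slides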
[18] = molecular target: Follistatin-related protein 3 (Homo sapiens) (UniProt O95633); assay: FSTL3 binders on small-molecule microarrays, primary screen, biochemical, small-molecule microarray, 635 nm fluorescence (AID 1105); conditions: FSTL3 binding, higher = more signal;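 further: score merges emission near 667 nm and signal to noise per printed spot across three slides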
[19] = molecular target: Dickkopf-related protein 1 (Homo sapiens) (UniProt O94907); assay: DKK1 binders on small-molecule microarrays, primary screen, biochemical, small-molecule microarray, 635 nm fluorescence scan (AID 1106); conditions: DKK1 binding, higher = more signal;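 further: score merges emission near 667 nm with signal to noise over three replicate slides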
[20] = system: Inhibin beta A chain (activin A); assay: INHBA (activin A) binders on microarrays, primary screen, biochemical, small-molecule microarray, 635 nm fluorescence scan (AID 1107); conditions: small-molecule microarray binding, higher = more signal;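 further: mouse activin A protein probed at 4.33 µg/mL on printed slides; score merges bound-protein fluorescence near 667 nm with spot signal-to-noise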

Epidermal growth factor receptor (Homo sapiens), sequence (P00533 whole entry, looked up): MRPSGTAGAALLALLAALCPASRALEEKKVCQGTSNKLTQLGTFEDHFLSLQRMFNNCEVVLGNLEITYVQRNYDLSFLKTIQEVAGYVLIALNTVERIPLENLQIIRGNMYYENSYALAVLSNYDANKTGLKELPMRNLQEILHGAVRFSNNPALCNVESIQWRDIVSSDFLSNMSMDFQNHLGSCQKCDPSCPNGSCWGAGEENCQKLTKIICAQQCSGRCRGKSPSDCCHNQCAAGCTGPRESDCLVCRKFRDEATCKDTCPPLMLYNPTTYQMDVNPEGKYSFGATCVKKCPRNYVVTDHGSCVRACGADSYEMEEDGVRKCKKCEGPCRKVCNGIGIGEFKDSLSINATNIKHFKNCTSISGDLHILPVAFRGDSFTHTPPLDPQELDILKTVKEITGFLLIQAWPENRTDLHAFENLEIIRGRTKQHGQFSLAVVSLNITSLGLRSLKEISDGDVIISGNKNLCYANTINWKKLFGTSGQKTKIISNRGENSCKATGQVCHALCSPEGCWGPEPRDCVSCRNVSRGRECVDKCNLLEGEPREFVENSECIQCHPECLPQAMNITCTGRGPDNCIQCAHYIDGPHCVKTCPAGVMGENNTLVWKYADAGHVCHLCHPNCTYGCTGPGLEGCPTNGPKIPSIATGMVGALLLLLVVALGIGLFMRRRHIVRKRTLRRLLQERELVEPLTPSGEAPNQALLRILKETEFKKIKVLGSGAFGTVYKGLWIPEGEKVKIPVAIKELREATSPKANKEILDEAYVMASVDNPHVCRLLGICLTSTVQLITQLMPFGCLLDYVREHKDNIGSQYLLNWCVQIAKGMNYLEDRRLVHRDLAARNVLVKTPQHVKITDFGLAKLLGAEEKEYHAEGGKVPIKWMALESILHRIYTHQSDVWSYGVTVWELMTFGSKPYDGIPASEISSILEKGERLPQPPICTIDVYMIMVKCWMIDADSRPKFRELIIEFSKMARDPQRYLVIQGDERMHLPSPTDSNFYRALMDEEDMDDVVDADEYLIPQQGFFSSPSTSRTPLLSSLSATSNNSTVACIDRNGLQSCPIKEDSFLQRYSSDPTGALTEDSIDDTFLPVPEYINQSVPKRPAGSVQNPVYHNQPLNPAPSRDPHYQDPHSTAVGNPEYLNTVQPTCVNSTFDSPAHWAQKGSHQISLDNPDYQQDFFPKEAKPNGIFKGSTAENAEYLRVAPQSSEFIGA
Follistatin-related protein 3 (Homo sapiens), sequence (O95633 whole entry, looked up): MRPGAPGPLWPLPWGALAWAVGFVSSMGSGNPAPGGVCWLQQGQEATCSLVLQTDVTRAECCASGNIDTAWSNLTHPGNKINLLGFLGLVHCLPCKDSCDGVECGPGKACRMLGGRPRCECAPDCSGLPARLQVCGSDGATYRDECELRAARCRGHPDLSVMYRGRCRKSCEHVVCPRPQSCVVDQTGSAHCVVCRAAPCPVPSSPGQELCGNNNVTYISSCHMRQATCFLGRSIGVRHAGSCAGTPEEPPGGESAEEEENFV
Dickkopf-related protein 1 (Homo sapiens), sequence (O94907 whole entry, looked up): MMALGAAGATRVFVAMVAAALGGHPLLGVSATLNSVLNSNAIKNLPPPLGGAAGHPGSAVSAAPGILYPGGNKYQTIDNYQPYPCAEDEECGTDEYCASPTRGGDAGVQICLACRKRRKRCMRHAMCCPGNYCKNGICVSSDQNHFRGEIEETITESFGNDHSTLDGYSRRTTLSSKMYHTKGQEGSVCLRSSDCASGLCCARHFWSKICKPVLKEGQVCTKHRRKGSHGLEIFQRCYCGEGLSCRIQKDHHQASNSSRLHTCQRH
Fibroblast growth factor 10 (Homo sapiens), sequence (O15520 whole entry, looked up): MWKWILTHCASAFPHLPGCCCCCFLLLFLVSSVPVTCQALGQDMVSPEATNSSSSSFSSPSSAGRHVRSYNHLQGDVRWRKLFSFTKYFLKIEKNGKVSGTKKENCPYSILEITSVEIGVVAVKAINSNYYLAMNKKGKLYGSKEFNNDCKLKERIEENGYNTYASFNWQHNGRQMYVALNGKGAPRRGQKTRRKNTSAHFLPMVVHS
Neurogenic locus notch homolog protein 3 (Homo sapiens), sequence (Q9UM47 whole entry, looked up): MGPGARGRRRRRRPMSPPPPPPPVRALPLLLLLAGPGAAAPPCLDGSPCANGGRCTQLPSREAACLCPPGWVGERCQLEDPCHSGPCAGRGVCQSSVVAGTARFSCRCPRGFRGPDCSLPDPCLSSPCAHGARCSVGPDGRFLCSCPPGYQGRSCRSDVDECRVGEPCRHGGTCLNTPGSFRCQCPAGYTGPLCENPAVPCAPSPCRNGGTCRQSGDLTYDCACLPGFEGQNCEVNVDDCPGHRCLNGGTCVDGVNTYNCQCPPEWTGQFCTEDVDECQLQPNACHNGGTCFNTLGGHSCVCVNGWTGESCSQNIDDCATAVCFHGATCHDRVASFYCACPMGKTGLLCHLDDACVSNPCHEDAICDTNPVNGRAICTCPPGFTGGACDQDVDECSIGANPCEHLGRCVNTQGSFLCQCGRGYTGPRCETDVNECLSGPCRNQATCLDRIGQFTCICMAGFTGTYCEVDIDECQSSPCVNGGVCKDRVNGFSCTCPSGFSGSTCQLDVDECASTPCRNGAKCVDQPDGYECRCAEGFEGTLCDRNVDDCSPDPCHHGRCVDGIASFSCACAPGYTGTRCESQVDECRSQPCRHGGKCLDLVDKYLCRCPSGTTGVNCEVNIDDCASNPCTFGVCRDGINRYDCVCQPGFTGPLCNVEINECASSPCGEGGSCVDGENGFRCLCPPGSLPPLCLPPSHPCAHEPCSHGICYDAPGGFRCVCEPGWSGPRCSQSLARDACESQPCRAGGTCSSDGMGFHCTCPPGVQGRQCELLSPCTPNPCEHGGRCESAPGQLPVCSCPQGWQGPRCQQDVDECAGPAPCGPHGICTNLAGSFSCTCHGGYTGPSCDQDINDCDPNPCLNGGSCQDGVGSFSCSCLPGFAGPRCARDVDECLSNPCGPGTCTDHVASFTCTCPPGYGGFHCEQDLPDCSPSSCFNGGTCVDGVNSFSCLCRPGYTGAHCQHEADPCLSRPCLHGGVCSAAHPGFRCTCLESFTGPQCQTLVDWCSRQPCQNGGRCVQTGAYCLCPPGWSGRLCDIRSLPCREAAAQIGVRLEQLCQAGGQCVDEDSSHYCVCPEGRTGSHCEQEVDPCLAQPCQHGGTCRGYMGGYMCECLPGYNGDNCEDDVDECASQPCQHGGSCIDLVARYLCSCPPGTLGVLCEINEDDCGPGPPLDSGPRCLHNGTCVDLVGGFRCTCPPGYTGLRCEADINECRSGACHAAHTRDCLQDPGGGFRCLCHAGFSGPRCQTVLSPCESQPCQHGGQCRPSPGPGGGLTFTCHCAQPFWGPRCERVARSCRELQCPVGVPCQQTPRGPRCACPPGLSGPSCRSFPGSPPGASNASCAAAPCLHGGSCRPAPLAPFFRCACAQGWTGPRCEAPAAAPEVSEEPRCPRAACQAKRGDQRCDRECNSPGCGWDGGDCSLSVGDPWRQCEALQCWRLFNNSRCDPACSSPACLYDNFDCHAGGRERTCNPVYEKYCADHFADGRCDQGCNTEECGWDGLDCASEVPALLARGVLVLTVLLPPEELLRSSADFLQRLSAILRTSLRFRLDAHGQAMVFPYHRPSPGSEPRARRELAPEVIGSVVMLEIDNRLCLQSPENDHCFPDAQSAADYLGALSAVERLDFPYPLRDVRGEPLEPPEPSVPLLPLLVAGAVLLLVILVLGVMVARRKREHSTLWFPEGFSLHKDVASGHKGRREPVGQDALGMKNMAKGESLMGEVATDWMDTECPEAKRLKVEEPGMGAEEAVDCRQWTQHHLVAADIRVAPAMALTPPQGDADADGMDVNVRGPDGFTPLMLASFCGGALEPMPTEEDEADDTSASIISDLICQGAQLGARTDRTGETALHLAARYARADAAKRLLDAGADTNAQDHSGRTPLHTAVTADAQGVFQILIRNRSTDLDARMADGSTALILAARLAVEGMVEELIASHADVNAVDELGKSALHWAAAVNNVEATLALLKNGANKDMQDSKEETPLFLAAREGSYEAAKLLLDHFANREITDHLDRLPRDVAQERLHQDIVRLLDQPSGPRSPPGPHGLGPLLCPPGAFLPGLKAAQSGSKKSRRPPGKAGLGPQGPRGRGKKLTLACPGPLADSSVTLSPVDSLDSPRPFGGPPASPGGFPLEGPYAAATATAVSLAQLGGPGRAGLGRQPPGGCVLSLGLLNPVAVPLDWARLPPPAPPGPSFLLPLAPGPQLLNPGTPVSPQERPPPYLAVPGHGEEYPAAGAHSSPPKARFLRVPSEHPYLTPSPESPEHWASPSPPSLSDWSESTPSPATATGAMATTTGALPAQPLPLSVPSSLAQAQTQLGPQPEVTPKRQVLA
Torsin-1A-interacting protein 2 (Homo sapiens), sequence (Q8NFQ8 whole entry, looked up): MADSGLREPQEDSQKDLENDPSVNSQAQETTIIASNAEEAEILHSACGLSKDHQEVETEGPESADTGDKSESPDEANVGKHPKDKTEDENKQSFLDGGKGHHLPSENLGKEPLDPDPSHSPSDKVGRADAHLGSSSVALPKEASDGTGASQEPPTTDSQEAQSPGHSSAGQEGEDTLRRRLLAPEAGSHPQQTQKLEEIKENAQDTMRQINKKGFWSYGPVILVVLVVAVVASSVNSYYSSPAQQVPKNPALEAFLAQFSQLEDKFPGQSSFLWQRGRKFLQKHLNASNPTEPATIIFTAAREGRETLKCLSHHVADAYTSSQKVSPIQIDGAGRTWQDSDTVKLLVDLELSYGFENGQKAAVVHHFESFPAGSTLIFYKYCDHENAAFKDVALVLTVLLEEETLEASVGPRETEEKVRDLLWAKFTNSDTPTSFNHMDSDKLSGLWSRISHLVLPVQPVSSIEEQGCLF

SMILES	composite z-score [1]	z-score [2]	z-score [3]	z-score [4]	composite z-score [5]	z-score [6]	composite z-score [7]	composite z-score [8]	composite z-score [9]	composite z-score [10]	composite z-score [11]	composite z-score [12]	composite z-score [13]	z-score [14]	composite z-score [15]	composite z-score [16]	composite z-score [17]	composite z-score [18]	composite z-score [19]	composite z-score [20]
O=C1[C@H]2C=C(Br)[C@H](C[C@@H]2c2ccccc2)[C@@]12CO2	0.366	-0.703 (inactive)	-14.7 (active)	-0.973 (inactive)	0.328	-0.779 (inactive)	-0.172	1.36	0.412	-0.156	-0.0067	-0.217	-0.261	0.723 (inactive)	0.774	0.381	0.513	0.733	0.765	0.648
C=CCNC(=O)[C@@H]1[C@H]2C(=O)O[C@H](c3ccccc3)[C@H](c3ccccc3)N2[C@H](c2ccc(OCCO)cc2)[C@@]12C(=O)Nc1ccc(C#CCCO)cc12	1.52	0.85 (inactive)	0.975 (inactive)	3.39 (inactive)	3.29	-0.207 (inactive)	0.501	1.36	1.12	0.692	1.7	-0.0674	0.456	-1.09 (inactive)	1.22	1.27	0.652	1.42	1.12	1.26
CN(C)C(=O)[C@]1(Cc2ccccc2N=[N+]=[N-])N=C(c2ccc(OCCCO)cc2)O[C@@H]1c1ccccc1	1.39	-0.958 (inactive)	-2.29 (inactive)	-0.195 (inactive)	3.02	0.677 (inactive)	0.149	1.21	0.905	-0.0512	1.47	0.467	0.787	-1.17 (inactive)	0.818	1.28	0.0161	0.373	-0.121	0.545
CC(C)(C)C(=O)N[C@@H](c1ccc(Cl)cc1)[C@]1(C)C[C@H]1C1CCCCC1	1.05	0.553 (inactive)	0.613 (inactive)	-0.104 (inactive)	3.61	-0.21 (inactive)	0.43	-0.486	1.05	0.106	0.705	0.701	0.933	-0.455 (inactive)	0.521	1.28	-0.19	0.233	0.0399	0.998
O=C(NCc1ccccc1)[C@@H]1c2ccccc2C(=O)N(CC23CC4CC(CC(C4)C2)C3)[C@H]1c1ccc(CO)cc1	1.55	-0.52 (inactive)	-0.0538 (inactive)	0.988 (inactive)	2.9	-0.668 (inactive)	-0.225	1.72	1.05	-0.137	1.6	-0.654	-0.524	0.152 (inactive)	0.971	1.31	0.603	1.43	0.593	0.147
CCCC[C@@H]1C[C@H]1[C@@H](NC(=O)c1ccco1)c1ccc(C(=O)OC)cc1	0.488	-0.152 (inactive)	-1.61 (inactive)	0.06 (inactive)	1.93	-1.53 (inactive)	0.0258	-1.2	-0.64	-0.171	-0.433	0.0294	0.838	0.965 (inactive)	0.0373	-1.09	-0.643	-0.76	-0.633	0.807
O=C1O[C@H](c2ccccc2)[C@H](c2ccccc2)N2[C@H]1[C@@H](C(=O)Nc1nc3ccccc3s1)[C@]1(C(=O)Nc3ccc(C#CC4(O)CCCCCC4)cc31)[C@H]2c1ccc(OCCO)cc1	1.56	1.22 (inactive)	1.76 (inactive)	1.76 (inactive)	2.2	0.546 (inactive)	0.0317	0.986	1.02	0.0589	1.17	0.507	0.531	0.053 (inactive)	1.24	1.02	0.662	0.714	0.525	0.523
O=C(NCc1ccccc1)[C@@]1(Cc2ccccc2)N=C(c2ccc(OCCCO)cc2)O[C@H]1c1ccccc1	0.982	0.46 (inactive)	-0.666 (inactive)	23.2 (active)	3.39	0.842 (inactive)	0.126	-0.595	0.642	0.0357	0.652	1.15	1.23	0.915 (inactive)	0.366	0.3	-0.47	0.448	-0.996	0.425
CN(C)CCCCCCNC(=O)[C@@H]1C[C@@H]2C(=O)N[C@@H](CCCCN)C(=O)N2[C@@H]1c1cccc(OCCO)c1	1.55	-5.46 (inactive)	-5.83 (inactive)	-1.3 (inactive)	4.63	0.0508 (inactive)	1.65	1.8	1.02	1.02	1.96	2.69	1.65	-1.56 (inactive)	1.59	1.47	1.11	1.66	2.13	1.55
CN(C)C(=O)[C@]1(Cc2ccccc2CN=[N+]=[N-])N=C(c2ccc(OCCCO)cc2)O[C@@H]1c1ccccc1CN=[N+]=[N-]	1.56	-0.0966 (inactive)	-0.16 (inactive)	4.49 (inactive)	3.59	-0.255 (inactive)	0.0112	1.18	1.11	0.0816	0.0579	0.423	0.708	0.646 (inactive)	1.17	1.32	-0.0263	1.18	-0.38	0.844
CC[C@@H]1C=C(C(=O)O)[C@H](c2ccco2)N1S(=O)(=O)c1ccc(C)cc1	0.475	0.316 (inactive)	0.535 (inactive)	-0.407 (inactive)	0.0172	0.0597 (inactive)	-0.0644	0.237	-0.14	-0.171	1.37	-0.0292	0.333	0.447 (inactive)	0.0314	0.175	-0.832	0.291	0.128	1.23
O=C1NC(=O)C2C1C=CC(C(O)C(c1ccccc1)c1ccccc1)N2Nc1ccc(Cl)cc1Cl (stereo not given)	0.532	-0.111 (inactive)	-0.767 (inactive)	1.5 (inactive)	2.86	-1.27 (inactive)	0.185	0.561	0.982	-0.0267	0.496	0.824	1.11	1.44 (inactive)	0.554	0.0932	-0.261	0.908	-0.737	0.974
Cc1ccc(C(C)CC(O)C2C=CC3C(=O)N(C)C(=O)C3N2NC(=O)OC(C)(C)C)o1 (stereo not given)	1.42	0.309 (inactive)	-0.63 (inactive)	0.101 (inactive)	3	-0.615 (inactive)	0.0682	0.68	1.06	0.0681	1.07	0.202	0.0719	1.92 (inactive)	0.803	1.29	0.96	1.3	0.837	-0.0924
Cc1ccc(S[C@]2(C(=O)NC(C)C)CC(=O)N(Cc3ccccc3Cl)[C@@H]2c2ccc(CO)cc2I)cc1	1.14	-1.59 (inactive)	-1.98 (inactive)	0.239 (inactive)	1.81	0.0987 (inactive)	0.0282	-0.28	-0.317	-0.287	1	0.0056	1.07	0.0132 (inactive)	-1.05	-0.26	-1.51	-0.674	-1.39	0.762
CCCCCCC#C[Si](O[C@H](c1ccccc1)c1cn([C@H](CO)Cc2ccccc2)nn1)(C(C)C)C(C)C	1.55	-2.3 (inactive)	-16.2 (active)	-1.57 (inactive)	1.7	1.16 (inactive)	-0.198	0.0817	-0.0029	-0.115	0.984	-0.35	-0.101	-0.77 (inactive)	0.629	0.166	-0.525	-0.25	-0.15	-0.33
CCOC(=O)C1=CCC(c2ccccc2)N(S(=O)(=O)CC[Si](C)(C)C)C1 (stereo not given)	-0.0595	-0.465 (inactive)	0.178 (inactive)	2.78 (inactive)	0.0058	0.185 (inactive)	-0.235	-0.288	-0.822	-0.334	-0.285	-0.264	-0.534	0.191 (inactive)	-0.887	-0.157	-0.458	-0.736	-0.214	1.24
CN(C)CCCNC(=O)[C@@]1(c2ccc([N+](=O)[O-])cc2)CC(=O)N(C2CCCCC2)[C@@H]1c1ccc(CO)cc1I	1.07	-1.13 (inactive)	-20.1 (active)	-3.11 (inactive)	1.84	-0.112 (inactive)	-0.147	0.331	0.215	-0.0679	1.12	-0.116	0.736	-3.68 (inactive)	-0.341	1.28	-0.0949	0.381	-0.212	0.462
C[C@@H]1ON(c2cccc(C(=O)OC(C)(C)C)c2)[C@H](c2ccc(Br)cc2)[C@H]1C(=O)N1C(=O)OC[C@H]1Cc1ccccc1	1.54	0.912 (inactive)	1.38 (inactive)	0.528 (inactive)	1.5	-0.448 (inactive)	-0.0408	0.57	1.12	-0.0039	0.801	-0.155	-0.319	-0.0916 (inactive)	1.15	0.962	0.51	1.03	0.693	0.272
O=C1NC(=O)C2C1C=CC(C(O)Cc1ccccc1)N2Nc1ccc(Cl)cc1Cl (stereo not given)	-0.403	-4.33 (inactive)	-1.51 (inactive)	-0.125 (inactive)	3.21	0.177 (inactive)	-0.0134	-0.49	0.332	-0.096	1.2	0.931	1.09	1.8 (inactive)	0.175	-0.0984	-0.854	0.236	-1.18	1.07
C=CC[C@]12N=C(c3ccc(OCCCO)cc3)O[C@H]1c1ccccc1N(Cc1ccccc1)C2=O	1.46	-0.523 (inactive)	-0.371 (inactive)	1.89 (inactive)	1.04	0.508 (inactive)	0.331	0.313	0.483	-0.0692	1.28	1.21	1.37	-0.415 (inactive)	0.706	0.524	0.112	0.836	0.378	0.897
